MEP2-GFP yeast – alters MEP2-GFP fluorescence in TOR pathway yeast screen; S. cerevisiae MEP2-GFP strain, flow cytometry GFP, 3 h; 100% = DMSO control level; hit rate 0.51% among 330,000; GFP response vs DMSO, % at 10 µM; AID 2016;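 active = GFP response versus DMSO above a set limit, roughly screen mean plus 3 SD, cut at about 180% in these data; inconclusive = fewer than 70 cells counted for a yeast strain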;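 note: median GFP fluorescence of the barcode-gated MEP2-GFP cells per well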
AGP1-GFP MLPCN – modulators of TOR pathway AGP1-GFP in S. cerevisiae | S. cerevisiae AGP1-GFP multiplex flow cytometry, 3 h; GFP as percent of DMSO wells | GFP response vs DMSO, % at 10 µM | hit rate 0.02% among 320,000;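 active = GFP response relative to DMSO above a set limit, near screen average plus 3 SD, cut at about 150% in these data; inconclusive = fewer than 70 cells counted for the yeast strain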;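 note: median GFP channel fluorescence of the gated AGP1 strain per well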
LAP4-GFP MLPCN – modulators of TOR pathway LAP4-GFP in S. cerevisiae; S. cerevisiae LAP4-GFP multiplex, flow cytometry GFP, 3 h; median GFP as percent of DMSO wells; GFP response vs DMSO, % at 10 µM; hit rate 0.34% among 320,000; AID 2023;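 active = GFP response vs DMSO above a set limit, about the screen mean plus 3 SD, cut at about 150% in these data; inconclusive = under 70 cell events counted for the yeast strain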
RPL19A-GFP yeast – alters RPL19A-GFP fluorescence in TOR pathway yeast screen | percent response vs DMSO, % at 10 µM | AID 2025 | S. cerevisiae RPL19A-GFP strain, flow cytometry, 3 h; hits give low values | hit rate 0.3% among 330,000;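 active = percent response vs DMSO below 50%; inconclusive = fewer than 70 events counted for the yeast strain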;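 note: median channel GFP fluorescence of the barcoded RPL19A-GFP strain; ratio of sample median GFP to plate DMSO average so 100% = DMSO; lower means less RPL19A-GFP as with rapamycin TOR inhibition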
CIT2-GFP yeast – modulators of TOR pathway CIT2-GFP in S. cerevisiae; S. cerevisiae CIT2-GFP strain, flow cytometry, 3 h; 100 means same as DMSO wells; GFP response vs DMSO, % at 10 µM; hit rate 0.065% among 320,000; AID 2029;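 active = GFP response relative to DMSO above a set limit, near the screen mean plus 3 SD, cut at about 150% in these data; inconclusive = Fewer than 70 cells measured for a yeast strain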;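 note: ratio of well median GFP fluorescence to mean of DMSO wells on the plate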
Myeloid diff 2 – promotes myeloid progenitor differentiation; ER-HoxA9 myeloid progenitors, lysozyme-GFP differentiation, flow cytometry; hit rate 1% among 360,000; calls only at 10 µM;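 active = normalized GFP-positive differentiation at or above the plate's own cutoff, the solvent-only control mean plus 3 SD; inconclusive = no clear call, values can overlap the other calls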;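 note: cells exposed to compound for four days before flow analysis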
LAP4 cherry2 – yeast LAP4-GFP modulation, second cherry pick | shares compounds with LAP4-GFP MLPCN | S. cerevisiae LAP4-GFP strain, flow cytometry GFP, 3 h | GFP response vs DMSO, % at 10 µM | hit rate 20% among 590 | AID 2621;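 active = GFP signal as percent of the solvent control above about 150%, meaning raised reporter expression, limit read from the data; inconclusive = fewer than 70 cells counted in the well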;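 note: ratio of well median GFP fluorescence to plate DMSO mean so 100% = DMSO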
MEP2-GFP pick2 – second confirmation of modulators of TOR reporter MEP2-GFP in yeast; GFP response vs DMSO, % at 10 µM; hit rate 10% among 590; shares compounds with LAP4-GFP MLPCN; S. cerevisiae MEP2-GFP strain, flow cytometry GFP, 3 h; AID 2622;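 active = GFP signal above 150% of the solvent control wells, that is a rise of more than half; inconclusive = fewer than 70 yeast cells counted in the well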;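 note: median channel GFP fluorescence of all gated yeast cells per well; ratio of median GFP to plate DMSO average so 100% = DMSO level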
RPL19A GFP CP2 – second confirmation of modulators of TOR reporter RPL19A-GFP in yeast | shares compounds with LAP4-GFP MLPCN | S. cerevisiae RPL19A-GFP strain, flow cytometry GFP, 3 h; hits give low values; 100% means same as DMSO wells | GFP response vs DMSO, % at 10 µM | hit rate 3% among 590 | AID 2623;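 active = under 65% GFP response relative to DMSO; inconclusive = yeast strain with under 70 measured events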;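 note: median GFP channel fluorescence per well over the all cells gate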
CIT2 GFP CP2 – yeast CIT2-GFP TOR reporter modulation, second cherry pick. shares compounds with LAP4-GFP MLPCN. S. cerevisiae CIT2-GFP strain, flow cytometry GFP, 3 h; DMSO control wells read 100%. GFP response vs DMSO, % at 10 µM. hit rate 8% among 590;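 active = GFP response vs DMSO above about 150%, limit read from the data; inconclusive = fewer than 70 events counted for a yeast strain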;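 note: median green fluorescence per well over all gated yeast cells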
AGP1-GFP pick2 – second confirmation of modulators of TOR reporter AGP1-GFP in yeast | shares compounds with LAP4-GFP MLPCN | S. cerevisiae AGP1-GFP strain, flow cytometry GFP, 3 h | percent response vs DMSO, % at 10 µM | 590 tested, under 10 active;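 active = over 150 percent of DMSO response; inconclusive = yeast strain measured with under 70 events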;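 note: median GFP channel fluorescence over all cells without mother daughter split; sample median GFP divided by mean DMSO control so 100% equals DMSO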
s288c autofluor – compound is autofluorescent in yeast s288c cells | shares compounds with LAP4-GFP MLPCN | S. cerevisiae s288c, 520 nm autofluorescence, flow cytometry, 3 h; hits give high values; zero means same as solvent-only cells | fluorescence change (kMESF span) at 33 µM | 610 tested, under 10 active;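 active = fluorescence span over the dose series, or activity score, above about 33, limit read from the data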
s288c autofl DR – yeast s288c autofluorescence artifact in dose response; shares compounds with LAP4-GFP MLPCN; S. cerevisiae s288c parental, compound autofluorescence, flow cytometry, 3 h; fluorescence change (span) at 33 µM; 110 tested, under 10 active;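 active = fluorescence change span, or the activity score built from it, above 25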
TORC1 bypass – wildtype yeast growth loss with TORC1 bypass cells unaffected; shares compounds with LAP4-GFP MLPCN; S. cerevisiae BY4741 spot growth rating, 48-72 h; hits give low values; growth rating (0-3) at 30 µM; 120 tested, under 10 active;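 active = growth rating at most 1 for wild type yeast while the TORC1 bypass strain still grows fully, rated 3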
The depositor's hits bear a star; i = inactive; ? = inconclusive; . = not tested or not shown. The list is not random: actives were taken first. Their share in the collection is about 1.8%.

SMILES	MEP2-GFP yeast	AGP1-GFP MLPCN	LAP4-GFP MLPCN	RPL19A-GFP yeast	CIT2-GFP yeast	Myeloid diff 2	LAP4 cherry2	MEP2-GFP pick2	RPL19A GFP CP2	CIT2 GFP CP2	AGP1-GFP pick2	s288c autofluor	others
Clc1cc(Cl)cc(Nc2cc(Oc3cccc(Cl)c3)nc(NCc3ccccc3)n2)c1	.	.	.	.	.	.	.	.	.	.	.	.	s288c autofl DR=0.16;TORC1 bypass=3
O=C(/C=C/c1ccccc1)NC(=S)NNC(=O)Cc1cccs1	107.0	94.4	106.9	95.3	77.1	i	104.2	101.3	96.3	102.9	100.2	0.2
CCOC(=O)c1c(C)oc2c1c(C(c1cccnc1)N1CCOCC1)c(O)c1ccccc12 (stereo unspecified)	85.4	76.8	159.9*	80.4	72.4	i	.	.	.	.	.	2.14	s288c autofl DR=1.14;TORC1 bypass=3
CC(=O)Nc1ccc(NC(=O)CCS(=O)(=O)c2ccc3c(c2)oc(=O)n3C)cc1	100.6	95.1	93.9	92.8	94.9	i	.	.	.	.	.	.
C[C@@]12C(=O)OC(=O)[C@]1(C)C1CCC2O1	94.9	70.9	188.9*	91.4	66.6	?	213.5*	149.8	101.5	91.6	83.1	1.7
CC1CCCC(NC(=O)CN(C)CC(=O)Nc2cccc(F)c2)C1C (stereo unspecified)	155.1	133.7	171.9*	79.8	127.0	i	99.2	99.6	99.7	97.3	99.0	.
O=C(C#Cc1ccccc1)c1cccc([N+](=O)[O-])c1	95.4	99.0	201.9*	77.4	91.8	i	.	.	.	.	.	0.31
CCN(CC)c1ccc(C(NC(C)=O)NC(C)=O)cc1	95.7	96.0	91.3	.	92.6	i	.	.	.	.	.	.
COc1ccc(N2C(=O)C(Cl)=C(Oc3cccc(OC)c3)C2=O)cc1	82.9	75.0	197.5*	71.0	101.9	i	.	.	.	.	.	1.13
Cc1ccccc1OCCOC(=O)c1ccc(S(=O)(=O)N2CCCC2)cc1	118.5	95.7	116.0	102.2	158.2*	i	104.2	99.6	92.2	94.6	99.5	0.41
CCCCN(CCCNC(=O)C1CCN(C(=O)c2cc3sccc3n2C)CC1)Cc1ccccc1	95.5	97.1	93.8	96.3	107.7	.	.	.	.	.	.	.
OC(CN1CCCCC1)Cn1c2ccccc2c2ccccc21 (stereo unspecified)	97.3	103.7	101.9	105.8	96.5	i	.	.	.	.	.	.
Cc1cc(C)c(S(=O)(=O)NC2CCN(Cc3ccccc3)CC2)c(C)c1	92.5	97.0	97.7	96.5	98.0	i	.	.	.	.	.	.
Nc1ccn([C@H]2CS[C@@H](CO)O2)c(=O)n1	107.4	112.8	114.2	106.1	98.8	i	.	.	.	.	.	.
Clc1cc(Cl)cc(Nc2cc(NC3CCCCC3)nc(NCc3ccccc3)n2)c1	.	.	.	.	.	.	.	.	.	.	.	.	s288c autofl DR=0.37;TORC1 bypass=3
CCNc1nnc(-c2ccncc2)s1	101.5	109.2	85.7	105.4	.	i	.	.	.	.	.	.
Cc1ccc(C(=O)N2CCN(S(C)(=O)=O)C2)cc1	100.9	88.9	79.8	92.4	91.5	i	.	.	.	.	.	.
Cc1ccc(C(CC(=O)O)NC(=O)c2ccc(S(=O)(=O)N3CC(C)OC(C)C3)cc2)cc1 (stereo unspecified)	195.9*	97.1	113.8	100.4	109.5	i	98.2	99.6	99.1	96.0	98.6	0
CCOc1ccc(-n2c(C)nc3cc(C(=O)NCc4ccco4)ccc32)cc1	101.0	102.9	103.1	98.6	101.2	i	.	.	.	.	.	.
Cc1ccc2cc3c(N)c(C(=O)Nc4c(C)[nH]c(=O)[nH]c4=O)sc3nc2c1	103.2	97.3	95.7	104.6	104.3	i	.	.	.	.	.	.
CCNc1nc(Cl)nc(N(NC(C)=O)C(C)CC)n1 (stereo unspecified)	71.6	73.1	98.0	61.4	58.4	i	101.2	104.8	98.7	101.5	96.6	.
CCCOC(=O)Nc1ccc(S(=O)(=O)Nn2cnnc2)cc1	98.7	99.0	99.3	95.1	95.3	i	.	.	.	.	.	.
COc1ccc(/C=C2\SC(=S)N(CC(=O)N3CCN(C)CC3)C2=O)cc1	92.5	98.1	104.7	95.3	86.2	i	.	.	.	.	.	.

From PubChem BioAssay
